Source: ChEMBL document CHEMBL3988442, “University of Dundee, Small-Polar-MMV Screening Library” (2021)
The campaign covered roughly 48,000 compounds. About 13,000 (27%) showed an effect of 50% or more. The list shows a part of the results.

What follows are compounds tested on Wolbachia pipientis (assay: Anti-Wolbachia Cell-Based Screen). Details: 5 µM.
Type: functional
Parameters: scale not given: in the data most compounds retested in dose-response had high values

Compound	Percent Effect [%]
CC(Sc1nc(N)cc(N)n1)c1nc(C(C)(C)C)no1 (centres undefined)	6.059
CCC(CC)C(=O)N1CCC2(C1)CN(c1ccccc1)C(=O)CN2C.O=C(O)C(F)(F)F (centres undefined)	-2.96
O=C(NCCOCCO)c1cccnc1Oc1ccc(Cl)cc1	144.4
CCN(C(=O)C1=NN(c2ccccc2)C(=O)CN1)c1ccccc1	14.38
COc1ccc(CNCCC(=O)N2CCc3sccc3C2)cc1O	-10.83
COc1ccc(C(C(=O)O)N(C)CCN2CCCC2)cc1F (centres undefined)	3.754
Cc1noc2nc(C3CCCN(Cc4ccncc4)C3)cc(C(F)F)c12 (centres undefined)	102.2
CCCN1CC[C@@H]2[C@@H](CO[C@H]2CNC(=O)c2nccn2C)C1.O=C(O)C(F)(F)F	-3.77
O=C(c1ccccn1)N1CCc2c(nc(-c3ccncc3)[nH]c2=O)C1	-0.04653
O=C(C1CCOCC1)N1CC[C@H]2C[C@@H](c3ccncn3)O[C@@H]2C1	-5.284
CN(CC(=O)Nc1nc2c(s1)CCC2)C(=O)c1cccs1	12.75
CC(C)c1nc(CN(C)CC2CCN(CCO)CC2)no1	-11.77
Cc1ccc(CN2CC3(CCNCC3)CCC2=O)c(F)c1F	-4.713
COCCN(Cc1noc(-c2ccc(OC)cc2)n1)C1CC1	20.29
Cc1ccc2c(n1)N(CCN(C)C)CCN(C(=O)c1ccoc1)C2.O=C(O)C(F)(F)F.O=C(O)C(F)(F)F	2.564
CCc1ncc(CN2CCCN(CC3CC3)C(C(C)C)C2)cn1 (centres undefined)	-1.309
C[C@@H]1CN(C(=O)c2cc(COc3ccc4c(c3)OCO4)[nH]n2)C[C@H](C)O1	-15.32
COc1cccc(N2CCN(Cc3ccc4ccn(C)c4c3)CC2=O)c1	113.3
CCN(CC)C(=O)[C@@H]1C[C@@H](NC(=O)c2ccoc2)CN1C	5.596
Cc1ccc(NC(=O)Cn2cc(I)cn2)cc1	92.57
Cc1noc(C)c1-c1cc(CCC2CN(C(=O)CN)CCO2)ncn1 (centres undefined)	152
CC(=O)NCCNc1nc(C2CCCC2)nc2c1cnn2C	-24.98
Cc1cccc(CN2C[C@@H]3OCCN(S(=O)(=O)N(C)C)[C@@H]3C2)c1.O=C(O)C(F)(F)F	1.609
CC(O)CC(C)(C)CNS(=O)(=O)c1cccc(Cl)c1C#N (centres undefined)	-3.91
CC(C)N(C)Cc1nnc2n1CCCN(S(=O)(=O)C1CC1)C2.O=C(O)C(F)(F)F	-4.148

Compound	Percent Effect [%]
CN(CCCc1cnn(C)c1)C(=O)Nc1cccc(C#N)c1	-5.075
COc1ccc(CN2CCN(C(C)c3nc(C4CC4)no3)CC2)cc1 (centres undefined)	8.61
O=C(c1cccc2c1OCO2)N1CCCCC1Cn1cccn1 (centres undefined)	-4.366
CN1CCOC(CN(C(=O)CC2CCCC2)c2nccs2)C1 (centres undefined)	-0.02384
CC(=O)Nc1ccc(CCC2(NC(=O)C3CCCO3)CCCCC2)cn1 (centres undefined)	144.1
COCCNC(=O)c1nc(-c2cn(C)cn2)n2ccccc12	37.4
CC(NC(=O)NCCCO)c1ccc(-c2ccncc2)cc1 (centres undefined)	6.546
Cc1ccc(N2C[C@H](C(=O)NCC3CC3)[C@@H]3CCO[C@@H]3C2)nn1.O=C(O)C(F)(F)F	0.6774
c1ccc(OCCCn2ccnc2-c2cn(C3CCNCC3)nn2)cc1	87.94
COc1cc(N2CCC3(CC(=O)N(Cc4csc(C)n4)C3)C2)ncn1 (centres undefined)	116.5
Cc1nccn1CCCC(=O)Nc1nc(C(C)C)nn1C	-14.12
CC(=O)NC[C@]1(O)CCN(C(=O)c2ccc3c(c2)CCC3)C[C@H]1O	101.7
Cc1nc(C(=O)N2CCOC(Cc3ccccc3)C2)co1 (centres undefined)	119.2
COc1ccc(CN(C)CC2(O)CCN(C(=O)c3cccn3C)C2)cc1 (centres undefined)	-15.88
CCOc1cc(NC(=O)NCCn2cnnc2CC)ccc1C	-0.5638
CC(C)[C@@H](C)NC(=O)N1CCn2nc(C(=O)NCCN(C)C)cc2C1	-12.94
Cc1ccc(F)c(NS(=O)(=O)c2cc3c(c(C(=O)O)c2)OCCO3)c1	118.3
COCc1noc(CCNC(=O)c2cc(C)c(C)[nH]c2=O)n1	20.99
CN1CCC(N2CC[C@@H]3[C@@H](CCC(=O)N3CCC3=CCCCC3)C2)CC1	-18.13
Cc1ccc(S(=O)(=O)NC[C@H]2OC[C@@H](NCc3ccncc3)[C@@H]2O)cc1	-4.658
Cn1cnc(S(=O)(=O)N2CCO[C@H]3[C@H](OCC4CC4)CC[C@@H]32)c1	-0.8778
Cc1cnn(CC2CCCN2C(=O)c2csc(C(C)C)n2)c1 (centres undefined)	113.9
CN(C)C(CNC(=O)c1nc(N2CCCC2)ncc1Cl)c1ccco1 (centres undefined)	2.501
Cc1cc(C)n2nc(C(=O)N3CCCC4(CNC(=O)O4)C3)cc2n1 (centres undefined)	1.638
CCOCCOC(C)C(=O)Nc1nccn1Cc1ccccc1 (centres undefined)	-11.15

Compound	Percent Effect [%]
COC(=O)CNC(=O)c1nc(-c2ccccc2OC)c2cnccn12	100.8
CCc1nn(C)c(CC)c1CNC(=O)Nc1cccc([S+](C)[O-])c1 (centres undefined)	3.217
CCCc1cc(NC(=O)c2ccc(Cl)c(N3CCNC3=O)c2)n[nH]1	5.533
CCCc1cc(N2CCCCC2Cn2cc(C)cn2)n2ncnc2n1 (centres undefined)	-0.9521
COc1c(C2CCCN2C(=O)c2ccc3[nH]cnc3c2)c(C)nn1C (centres undefined)	128.2
O=C([C@@H]1Cc2[nH]cnc2CN1C(=O)NC1CCCCC1)N1CCCC1	6.906
CC(CNC(=O)NCc1ccc2c(c1)OCO2)CC1(C)OCCO1 (centres undefined)	-13.46
CCc1cnc(CN(C)C2CCN(c3sccc3C#N)C2=O)s1 (centres undefined)	1.692
CN1CC2(CCN(C(=O)c3coc4c3C(=O)CCC4)C2)OC1=O (centres undefined)	-2.236
CCC(=O)c1ccc(OCC(=O)NCC2CCCO2)cc1 (centres undefined)	8.672
CCc1ccc(C(=O)N2CCCN(Cc3csc(CC)n3)CC2)o1	-14.26
CCC(C)Oc1cc(C(=O)Nc2nc(C)ns2)ccn1 (centres undefined)	-22
Fc1cccc(-c2nc(CN3CCOC(Cn4cccn4)C3)co2)c1 (centres undefined)	1.83
Cc1ccc(C(=O)NCCC2CN(C3CCCC3)CCO2)c(C)c1 (centres undefined)	105.7
CC(C(=O)Nc1ccnn1C(C)C)N1CCN(Cc2ccccc2)CC1 (centres undefined)	-23.16
Cc1cc(CN2CCC(CNC(=O)c3ccc(O)c(Cl)c3)C2)[nH]n1 (centres undefined)	12.57
Cc1c(C)n(CC(O)CN2CCCCCC2)c2c(Cl)cccc12 (centres undefined)	9.081
O=C(CCN1CCCCC1c1cc2ccccc2[nH]1)N1CCOCC1 (centres undefined)	-12.84
O=C1NCCO[C@H]2CN(C(=O)c3cccs3)CC[C@@H]12	-55.85
Cn1ccc(C(=O)N2CCN(c3ccccn3)CC2)cc1=O	94.46
Cc1csc([C@@H]2C[C@H]3CN(c4ncc(F)cn4)C[C@H]3O2)n1.O=C(O)C(F)(F)F	98.65
O=C1COC2(CCN(C(=O)c3cnccn3)CC2)CN1CC1CC1	-3.882
COc1ccc(C(C)NC(=O)NCCNc2ccccn2)c(OC)c1 (centres undefined)	23.68
CC(C)NC(=O)CCCn1cnc2ccccc2c1=O	103.3
COc1cc2c(cc1CN1CCCCC1CN1CCOCC1)CCC2 (centres undefined)	26.24

Compound	Percent Effect [%]
CCCc1cnc(C)nc1N1CCC(F)(F)CC1	-3.547
CCN(CC)C(=O)c1nc2c(s1)CCN(C(=O)Nc1ccccc1)CC2	97.77
O=C(CCc1cc2n(n1)CCN(Cc1ncc[nH]1)C2)N1CCCC1	6.822
O=C(O)C(F)(F)F.O=C(O)C(F)(F)F.O=C1COC2(CCN(Cc3cccnc3)CC2)CN1c1ccccc1	95.43
Cc1ncc(C(=O)Nc2cncnc2N(C)C)c(Cl)c1Cl	-6.041
O=C(c1ccccn1)N1CCN(c2ccc(-n3cccc3)nn2)CC1	9.922
CNC(=O)CCCNc1cc(C)nc2cc(C)nn12	1.816
COc1ccccc1OCc1nc2cc3c(cc2c(=O)o1)OCCCO3	-14.32
O=C(Cc1cccs1)NCC1(O)CCSC1 (centres undefined)	0.8903
COc1c(CNC2CCCOc3ccc(F)cc32)c(C)nn1C.Cl (centres undefined)	-15.22
Cc1cn2nc(N3CCCC3Cn3nc(C)cc3C)sc2n1 (centres undefined)	8.981
Cc1cnn(CC2CCCN2c2nn3cc(C)nc3s2)c1 (centres undefined)	9.552
COc1cccc(-c2n[nH]cc2C(=O)NC(C)c2n[nH]c(C)n2)c1 (centres undefined)	6.595
COCCN1C[C@H]2CCN(c3ncccn3)CC[C@H]2S1(=O)=O	-6.135
Cc1cc(C)n(CC2CCCN2Cc2cccc(C#N)c2)n1 (centres undefined)	-4.614
CN(C)CCOCc1cncc2c1CCN(Cc1ccccn1)C2.O=C(O)C(F)(F)F.O=C(O)C(F)(F)F.O=C(O)C(F)(F)F	94.64
Cc1cc(NC(=O)CSc2nc(=O)ccn2C(C)C)no1	-5.923
CC(C)c1nc(CN(C)C(=O)CCS(=O)(=O)c2ccccc2)no1	-0.5439
OCCO[C@H]1C[C@@H](O)C12CCN(Cc1nc(C(F)(F)F)no1)CC2	99.64
Cc1cccc(C)c1NC(=O)c1cc(S(N)(=O)=O)c(C)o1	102.4
N[C@H]1CN(S(=O)(=O)c2ccccc2)C[C@@H]1C1CC1	-7.486
CC(=O)N1CCc2cc(C(=O)O)c(-c3ccsc3)nc2CC1.O=C(O)C(F)(F)F	-2.009
O=C(c1cccnc1OCC(F)(F)F)N1CCCn2ncnc21	-8.478
O=C(c1cn(CCN2CCCCC2)nn1)N1CCCO1	-7.456
